Bioassay records deposited in PubChem BioAssay by several laboratories.
Redox H2O2 prof: compounds producing H2O2 with reducing agent – biochemical, NIH compound library profiling, artefact control for MLSCN library redox annotation, primary screen. activation, % at 10 µM. 200,000 tested, 0.03% active. DTT-dependent redox cycling H2O2, phenol red/HRP absorbance; 100% = 100 µM peroxide control, 0% = buffer;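 active = activation of at least 50% relative to the plate's high and low controls in the primary single-dose screen; inactive = activation below 50%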;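 note: compound incubated with DTT at 0.8 mM final as the reducing agent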
Ins promoter up: MIN6 insulin promoter up-regulation | z-score at 5 µM | 190,000 tested, 0.3% active | MIN6 insulin promoter-GFP reporter, high-content imaging; hits give high values | AID 1625;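 active = z-score above 3 at 5 µM with at least 500 cells counted in the well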
Arbovirus anti: blocks arbovirus infection; 200,000 tested, 0.37% active; arbovirus infection cell-based antiviral screen; inhibition, % at 10 µM; in the data active = inhibition above about 30%
NCF1 inh: p47phox (human) inhibition. P14598. p47phox/p22phox peptide binding, fluorescence polarization, 2 h. inhibition, % at 24.7 µM. 220,000 tested, 0.53% active;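 active = inhibition above about 30%, limit read from the data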;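 note: 0% = p47phox with labelled peptide and 100% = labelled peptide alone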
Target sequence (P14598 whole entry, looked up): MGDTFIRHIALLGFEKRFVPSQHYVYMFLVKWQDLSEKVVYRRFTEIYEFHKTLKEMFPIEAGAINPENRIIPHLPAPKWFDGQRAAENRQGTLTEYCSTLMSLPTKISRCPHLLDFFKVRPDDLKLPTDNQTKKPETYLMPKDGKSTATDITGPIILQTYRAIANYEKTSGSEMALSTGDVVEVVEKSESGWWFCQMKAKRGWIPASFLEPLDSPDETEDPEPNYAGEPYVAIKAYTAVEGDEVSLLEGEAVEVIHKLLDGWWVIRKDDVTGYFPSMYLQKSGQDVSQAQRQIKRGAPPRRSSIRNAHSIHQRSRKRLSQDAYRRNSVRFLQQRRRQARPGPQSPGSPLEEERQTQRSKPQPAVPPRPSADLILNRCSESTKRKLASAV
Autophagy HCS: modulators of autophagy; MEF GFP-LC3 puncta imaging; test concentration mostly 10 µM; calls only at 10 µM (by protocol); 190,000 tested, 0.98% active;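 active = percentage of spot-positive cells more than 3 SD above its plate mean, without a fluorescence outlier flag or 80% toxicity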;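 note: spot-positive cell cutoff set from DMSO-treated cells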
Efa HMGR inh: E. faecalis class II HMG-CoA reductase inhibition. purified E. faecalis HMGR, NADPH absorbance 340 nm kinetic. 190,000 tested, 0.41% active. inhibition, % at 10 µM;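 active = inhibition above a set limit, the median over all tested compounds plus 3 SD, cut at about 9.5% in these data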;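 note: enzyme runs in reverse so mevalonate oxidation gives rising NADPH absorbance; 0% = complete reaction with DMSO and 100% = background rate lacking mevalonate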
An asterisk follows results filed as active; i = inactive; · = no result shown; + = active, no number. A selection: hits, their analogues and other compounds. The true share with any hit is near 2.2%.

SMILES	Redox H2O2 prof	Ins promoter up	Arbovirus anti	NCF1 inh	Autophagy HCS	Efa HMGR inh
N#Cc1c(NCCN)nc(NCc2ccccc2)c2c1CCN(Cc1ccccc1)C2	-1	-2.1	·	·	+	·
Cc1ccc(N2C(=O)c3n[nH]c(C)c3C2c2ccccn2)cc1 (centres undefined)	0	0.03	-6	73*	i	-4
Cc1ccc(-c2nn(CC(=O)NCc3cc(-c4nn(C)c(=O)c5ccccc45)ccc3C)c(=O)c3ccccc23)cc1	0	0.17	-30	59*	i	-2
CSc1nsc2nc(=O)c(/C=C3\C=Nc4ccccc43)c(N)n12	3	0.52	38*	-10	i	-8
CCCCn1c2nc3ccccc3nc2c2c(=O)n(CCC)cnc21	-1	0.42	-1	-3	i	0
Cc1ccc2cc3c(N)c(C(=O)N4CC(=O)Nc5ccccc54)sc3nc2c1	-3	·	-18	-66	+	-9
CCOC(=O)C1(Cc2ccccc2)CCN(Cc2ccon2)CC1	-1	1.2	-2	2	+	-1
Cc1ccc(/C(O)=C2\C(=O)C(=O)N(CC(C)O)C2c2ccccn2)cc1 (centres undefined)	1	0.65	3	1	i	0
COC(=O)c1sc(N)c(C(=O)OC)c1COC(=O)[C@@H](NS(=O)(=O)c1cccc(Cl)c1)C(C)C	0	·	-10	-22	i	-1
Cc1cc(/C=C(/C#N)c2cccc(F)c2)c(C)n1-c1cccnc1	-1	-0.33	-2	-9	i	-6
COc1cc(OC)c(/C=N/NC(=O)Cn2nc([N+](=O)[O-])cc2C)c(OC)c1	·	-0.14	·	-19	·	·
O=C(Cn1ncc(Cl)c(Cl)c1=O)N1CCN(S(=O)(=O)c2ccc3ccccc3c2)CC1	0	-4.4	-34	-16	+	-7
COc1ccc(Oc2nc(SC)nc3ccsc23)cc1	0	·	-8	41*	i	-2
COCCNC(=O)CS(=O)Cc1nc(-c2ccc(OC)cc2)oc1C (centres undefined)	-1	0.52	8	-7	+	-4
CC(C)N(C)CCOC(=O)C1COc2ccccc2O1 (centres undefined)	·	0.12	·	-7	·	·
CC1=Nc2ccccc2/C1=C/c1c(N)n2c(S(=O)(=O)C(C)C)nsc2nc1=O	0	0.38	39*	-13	i	-7
O=C(Nc1sc2c(c1C(=O)O)CCCCC2)c1ccccc1F	0	·	38*	-14	i	-4
O=C(O)C(Cc1c[nH]c2ccccc12)N1C(=O)C2C3c4ccccc4C(c4ccccc43)[C@@H]2C1=O (some centres undefined)	·	0.19	·	-14	·	·
O=C(CNC(=O)c1ccccc1F)NCCOc1ccccc1Cl	1	·	-3	5	i	1
Cc1cc([N+](=O)[O-])nn1CC(=O)NCc1nc2ccccc2[nH]1	-1	0.06	9	41*	i	-6
Cn1c(-c2c(N)n(CCc3ccccc3)c3nc4ccccc4nc23)nc2ccccc21	0	1.7	-16	-24	+	-2
NC(N)=NS(=O)(=O)c1ccc(N/C=C\C(=O)c2ccncc2)cc1	-1	·	1	-18	i	-1
CCc1ccc2c(c1)cc(CN(C(=S)Nc1ccccc1C)C1CC1)c1nnnn12	-2	0.64	-8	-17	i	3
O=C(OCCN1C(=O)c2ccccc2C1=O)c1cc(=O)[nH]c2ccccc12	0	·	-1	-19	i	1
N#C/C(=C\c1cc2ccccc2nc1N1CCOCC1)C(=O)Nc1ccc(N2CCOCC2)cc1	-1	-0.39	5	-10	i	-6
SMILES	Redox H2O2 prof	Ins promoter up	Arbovirus anti	NCF1 inh	Autophagy HCS	Efa HMGR inh
CCC(=O)Nc1sc2c(c1C#N)CCC2	0	-0.1	-11	-2	i	-1
COC(=O)c1sccc1NC(=O)/C=C\c1ccc(Cl)cc1Cl	0	2.2	-20	-7	+	3
CCOC(=O)c1ccc(NC(=O)/C=C/c2cccs2)cc1	-1	0.18	3	-6	+	-4
Cc1sc2nc(CN3CCCC3)nc(N3CCC(C(N)=O)CC3)c2c1C	-1	·	11	-1	i	-3
O=S(=O)(Cc1ccc(Cl)cc1)N1CCCC1	1	-0.22	-4	-12	i	-4
CCn1c(SCC(=O)N/N=C(/C)c2ccncc2)nc2ccccc21	·	-0.57	·	1	·	·
CCc1ccccc1S(=O)(=O)Cc1ccc(C(=O)N2CCN(c3ccccc3OC)CC2)o1	0	0.57	-8	-3	+	-6
N#Cc1c(NCCCO)nc(-c2ccccc2)c2c1CCCC2	-1	-0.71	-3	-5	i	0
CCOC(=O)C1CCCN(Cc2ccccc2Cl)C1 (centres undefined)	0	0.27	88*	-3	i	-8
CSc1nc(=S)n(Cc2ccccc2)c(C)c1C(C)=O	0	-0.06	-3	-31	+	1
Cc1c(NC(=O)c2n[nH]c(=O)c3ccccc23)c(=O)n(-c2ccccc2)n1C	-1	·	2	-4	i	-1
N#Cc1c(-c2ccco2)ccn(Cc2cccc(F)c2)c1=O	0	2.4	13	-2	i	6
Cc1noc(C(=O)N2CC3(C)CC2CC(C)(C)C3)c1Cl (centres undefined)	-1	0.86	-5	-6	i	0
CC(C)c1ccccc1NC(=O)COC(=O)C1(C)CC1(Cl)Cl (centres undefined)	0	0.64	2	10	i	1
O=C1c2ccccc2C(=O)N1CCCCSc1nnnn1-c1ccccc1	-1	0.35	1	5	i	1
Cc1c(CN(C)C)c2c(n1C)C(=O)c1ccc(Br)cc1-2	0	0.59	-8	3	i	0
CCC(C(=O)OCC(=O)Nc1cccc(S(=O)(=O)NC2=NCCCCC2)c1)c1ccccc1 (centres undefined)	0	4*	9	-1	i	-1
COc1ccccc1CNS(=O)(=O)N(C)C	0	2.9	4	-18	i	-1
O=[N+]([O-])c1ccccc1S(=O)(=O)N1CCN(Cc2ccsc2)CC1	0	-0.47	8	6	i	0
Cc1cc(C)cc(C(=O)N2CC(=O)Nc3ccccc32)c1	0	-2.4	-14	-4	+	1
Cc1cc(C)cc(NC(=S)NCc2ccc3[nH]c4c(c3c2)CCCC4)c1	1	-1.4	-25	12	i	-4
C=CCSc1nnc(NC(=O)c2cccc(S(=O)(=O)N3CCOCC3)c2)s1	1	3.2*	19	-1	i	-9
Cc1ccc2cc(C3CC(c4ccco4)=NN3S(=O)(=O)c3ccccc3)c(Cl)nc2c1 (centres undefined)	0	-0.24	37*	-211	i	-6
O=C(CCSCCc1ccccn1)Nc1cccc([N+](=O)[O-])c1	0	1.1	-3	6	i	2
